Laboratory results reported in PubChem BioAssay AID567 (The Scripps Research Institute Molecular Screening Center, 2006).
Hit rate of the full screen: of about 65,000 compounds, about 370 (0.57%) were called active. The full list was thinned out, with actives kept by preference. A number with no mark means an inactive call.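 The calls were made as follows: active = activation above the screen-wide mean activation plus 3 SD (cut at about 19% in these data); inactive = the rest.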

biological target: 5-hydroxytryptamine receptor 1A (Homo sapiens) (UniProt P08908); assay: agonism at serotonin HTR1A receptor – cell-based, CHO, Ga15 NFAT-bla reporter, primary screen (AID 567); details: CHO 5-HT1a Ga15 NFAT-bla reporter, FRET ratio; at 10 µM; active compounds read high;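 also: 0% = DMSO wells and 100% = 5-CT at EC100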
Sequence (P08908 whole entry, looked up): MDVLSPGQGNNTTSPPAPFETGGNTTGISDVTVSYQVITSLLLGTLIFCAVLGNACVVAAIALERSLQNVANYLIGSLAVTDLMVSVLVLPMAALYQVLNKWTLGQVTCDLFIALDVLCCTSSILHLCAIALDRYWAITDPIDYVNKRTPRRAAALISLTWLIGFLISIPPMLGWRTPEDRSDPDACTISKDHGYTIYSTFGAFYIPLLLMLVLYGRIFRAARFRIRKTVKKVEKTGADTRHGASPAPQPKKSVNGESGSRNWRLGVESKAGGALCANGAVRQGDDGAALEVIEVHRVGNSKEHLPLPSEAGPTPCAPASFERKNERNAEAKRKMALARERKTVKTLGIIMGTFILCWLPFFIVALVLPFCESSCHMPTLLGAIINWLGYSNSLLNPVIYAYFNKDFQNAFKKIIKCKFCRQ

SMILES | activation
Cc1ccc(Cn2nnnc2CN2CCC(n3nnc4ccccc43)CC2)cc1 | -1.46%
CC1(C)C(c2ccccc2)=NC(c2cccnc2)=[N+]1[O-] | 49.7% (active)
O=C(O)C1CSC(c2cccnc2)N1 (stereo not given) | -3.3%
CN1CCN(Cc2ccccc2C(F)(F)F)CC1 | -1.3%
CCOC(=O)C1CN(C)CCC1=O (stereo not given) | -3.2%
CCc1cccc2c(C#N)cn(CC(=O)N3CCOCC3)c12 | 60.2% (active)
Fc1cccc(F)c1CN1CCN(Cc2c(F)cccc2F)CC1 | -2.86%
O=C(c1cc2nc(-c3ccccc3)cc(-c3ccccc3)n2n1)N1CCC2(CC1)OCCO2 | 0.72%
CC(=O)N1CN2CN(C(C)=O)CC(C(=O)c3ccc(Br)cc3)(C2)C1 | 0.98%
Cc1ccc2c(c1)C1CN(C)CCC1N2C(=O)Cn1nnc(-c2ccccc2F)n1 (stereo not given) | 1.76%
COC(=O)C(c1ccccc1)N1CCCCCC1 (stereo not given) | 1.53%
Cc1cccc(-n2c(C)nc3cc(C(=O)N4CCC5(CC4)OCCO5)ccc32)c1 | 27.3% (active)
CC(=O)N(C1=NCCCS1)c1ccccc1F | -0.07%
O=C(c1cc(-c2ccncc2)nc2ccccc12)N1CCC2(CC1)OCCO2 | -2.03%
COC(=O)C(O)(c1ccc(NC(=O)c2ccco2)c(OC)c1)C(F)(F)F (stereo not given) | -0.22%
